Assay outcomes as filed in PubChem BioAssay.
The entries come from a sample that favours hits as a whole.
D1 allo mod = D1 dopamine receptor (human) allosteric modulation; P21728; HEK293 D1, CRE-luciferase, dopamine EC30 potentiation; actives deviate in either direction; B-score at 10 µM; 58,000 tested, 5.9% active;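 active = luminescence count or its row- and column-corrected plate score outside the 99.7% band of the plate's sample wells, on either side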
TNAP act mid DEA = activators of human TNAP at intermediate phosphate acceptor | activation factor at 20 µM | 64,000 tested, under 10 active | purified TNAP, CDP-star luminescence, 100 mM DEA, 30 min; hits give high values; scale: 0 levamisole-inhibited, 1 vehicle-only enzyme;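 active = activation factor of at least 2 at 20 µM, relative to controls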
Candida biofilm = kills Candida albicans biofilms. C. albicans biofilm + clotrimazole, Alamar Blue. inhibition, % at 6 µM. AID 834. 85,000 tested, 0.14% active;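 active = inhibition above 20%; inactive = inhibition below 20%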;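 note: preformed 24 hr biofilms exposed to compound for 48 hr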
FXIIa inh mix = factor XIIa (human) inhibition, mixture screen; P00748; inhibition, % at 5 µM; 62,000 tested, 0.2% active; AID 684; purified FXIIa, fluorogenic substrate, pooled mixtures
Target sequence (P00748 20-372 limits assumed): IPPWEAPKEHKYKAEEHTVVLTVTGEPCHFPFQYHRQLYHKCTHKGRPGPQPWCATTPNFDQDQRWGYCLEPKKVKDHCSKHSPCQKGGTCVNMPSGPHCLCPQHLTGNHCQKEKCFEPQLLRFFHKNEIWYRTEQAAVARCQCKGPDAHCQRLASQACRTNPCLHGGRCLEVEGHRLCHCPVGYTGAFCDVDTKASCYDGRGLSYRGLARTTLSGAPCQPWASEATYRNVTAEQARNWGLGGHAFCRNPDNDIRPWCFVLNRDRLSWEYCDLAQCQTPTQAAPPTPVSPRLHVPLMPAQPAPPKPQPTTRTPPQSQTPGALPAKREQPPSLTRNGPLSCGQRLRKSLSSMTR
Target sequence (P00748 373-615 limits assumed): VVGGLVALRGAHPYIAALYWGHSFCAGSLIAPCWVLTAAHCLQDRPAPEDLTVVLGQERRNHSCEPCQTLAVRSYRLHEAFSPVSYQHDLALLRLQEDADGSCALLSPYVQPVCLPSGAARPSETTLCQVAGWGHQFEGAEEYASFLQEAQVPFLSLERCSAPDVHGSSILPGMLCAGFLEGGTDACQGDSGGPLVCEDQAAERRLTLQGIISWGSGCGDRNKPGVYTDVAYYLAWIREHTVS
FXIa inh mix = inhibitors of human coagulation factor XIa, pooled mixtures. P03951. purified FXIa, fluorogenic substrate. inhibition, % at 5 µM. 62,000 tested, 0.19% active. AID 680;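 note: each value is inhibition by a whole ten-compound pool holding the compound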
HePTP inhibitor = blocks human HePTP tyrosine phosphatase; recombinant HePTP phosphatase activity, OD absorbance; 110,000 tested, 0.64% active; inhibition, % at 20 µM; P35236; in the data active = inhibition above about 50%
Hits are given with their value; - = inactive; . = no result shown; ! = not active in a repeat. Cut-off read from the data, not from the text of the source, unless noted: active = inhibition above about 20% (passing the limit was not always enough); inactive = the rest.

SMILES | D1 allo mod | TNAP act mid DEA | Candida biofilm | FXIIa inh mix | FXIa inh mix | HePTP inhibitor
Cc1nc2ccc(Cl)cn2c1C(=O)N/N=C\c1ccc(C(=O)O)cc1 | . | . | . | . | . | -
COC(=O)CC(=O)Cc1nc(N)nc(Nc2ccc(C)c(C)c2)n1 | -5.4 | - | - | - | - | -
O=C(O)C1CC(=O)N(Cc2ccccc2)C1 (stereo unspecified) | - | - | - | - | - | -
CCOC(=O)N/N=C\c1ccc([N+](=O)[O-])o1 | . | . | - | . | . | .
CC1CCCCN1CCNC(=O)c1cc2c(-c3ccccc3F)nn(C)c2s1 (stereo unspecified) | -5.7 | - | - | - | - | -
CN(C)c1ccc(-c2nc3ccccc3n2C)cc1 | -5.1 | - | . | - | - | -
O=S1(=O)C=C(Sc2nc3ccccc3s2)c2ccccc21 | -3.7 | - | - | - | - | -
COc1cccc(N2CCN(c3ncnc4c3[nH]c3ccc(F)cc34)CC2C)c1 (stereo unspecified) | -5.2 | - | - | - | - | -
Cc1[nH]n(-c2ccccc2)c(=O)c1/C=N/c1nnc(-c2ccccc2)s1 | . | . | . | . | . | -
O=C1NN(c2cccc(Cl)c2)C(=O)/C1=C\c1ccc(-c2cccc(C(=O)O)c2)o1 | . | . | . | . | . | 102
O=C(O)/C=C\C(=O)NN=C(c1ccccc1)c1ccccc1 | . | . | . | . | . | -
Cc1cc(N)n2nc(-c3ccccc3)cc2n1 | -3.4 | - | - | - | - | -
CCCC(=O)Nc1ccc2oc(-c3ccc(OC)c(Br)c3)nc2c1 | -2.6 | - | - | - | - | -
Cc1ccc(OCC(=O)Nc2ccc(N(C)C)cc2)c(Br)c1 | . | . | . | . | . | -
CCOC(=O)Cn1cnc2sc3c(c2c1=O)CCC3 | - | - | - | 57 | - | -
CC1(C)Oc2ccc(NC(=O)C3COc4ccccc4O3)cc2O1 (stereo unspecified) | -4.3 | - | - | - | - | -
CCOC(=O)N1CCC(NC(=O)C2CCCN(Cc3nc(-c4cccc(Cl)c4)oc3C)C2)CC1 (stereo unspecified) | - | - | . | - | 21 | -
COc1ccc(C(=O)N=c2nc3ccccn3s2)cc1 | -4.8 | - | - | - | - | -
O=C(CSc1ccc2nnc(-c3ccc(Cl)cc3)n2n1)N1CCCC1 | 5.6 | - | - | - | - | -
Cc1sc2ncnc(Sc3nnnn3-c3ccccc3)c2c1C | -4.8 | - | - | - | - | -
COc1ccc(-c2nnc3n2N=C(c2ccccc2)CS3)cc1OC | - | - | - | 32 | - | -
CCCn1c(=O)c2c(c3ccccc31)OCC(=O)N2 | - | - | - | - | - | -
N#C/C(=C/c1ccc(-c2ccccc2C(=O)O)o1)C(=O)Nc1ccc2ccccc2c1 | . | . | . | . | . | -
Cn1c(=O)c2c(nc(CN3CCN(Cc4ccccc4)CC3)n2Cc2ccccc2)n(C)c1=O | - | - | 20 | - | - | -
Cc1cc(N2CCN(C)CC2)nc2ccc(NC(=O)c3ccc(Br)o3)cc12 | -4.2 | - | - | - | - | -
SMILES | D1 allo mod | TNAP act mid DEA | Candida biofilm | FXIIa inh mix | FXIa inh mix | HePTP inhibitor
O=C(CN(c1cccc([N+](=O)[O-])c1)S(=O)(=O)c1ccccc1)Nc1ccc2ccccc2c1 | . | . | . | . | . | -
C#CCSc1nc2sc3c(c2c(=O)n1CC=C)CCCC3 | . | . | . | . | . | -
O=C(Nc1ccc(NC(=O)C2CCCCC2)cn1)c1ccco1 | -3.2 | - | - | - | - | -
CCOc1c(Cl)cc(CNCC(C)C)cc1OC | . | . | 59.4 | . | . | .
O=C(CSc1nnc(-c2ccc(Cl)s2)o1)N1CCCc2ccccc21 | -2.65 | - | - | - | - | -
COc1ccc(S(=O)(=O)N(CC(=O)NCc2ccccc2)Cc2ccccc2)cc1 | . | . | . | . | . | -
COc1ccccc1N1CCN(/N=C/c2ccccc2C)CC1 | . | . | . | . | . | -
CCOC(=O)CN1C(=O)/C(=C2\SC(=O)NC2=O)c2ccccc21 | . | . | . | . | . | -
CCOC(=O)C(C)Sc1nc2c(cnn2-c2ccc(C)cc2)c(=O)[nH]1 (stereo unspecified) | - | - | - | - | - | -
CCc1nnc(NS(=O)(=O)c2ccc(NC(=O)c3ccccc3[N+](=O)[O-])cc2)s1 | . | . | . | . | . | -
S=C(Nc1ccccn1)c1ccccn1 | -2.63 | - | - | - | - | -
O=C(NC(=S)NNc1nc(-c2ccccc2)cs1)c1cc2ccccc2oc1=O | . | . | . | . | . | 99
Cc1nc2cc(N3CCN(C)CC3)c(NC(=O)Cc3ccccc3)cc2c(=O)n1Cc1ccccc1 | -2.41 | - | - | - | - | -
Cc1nn(CC(=O)Nc2ccc(C(=O)N3CCCC3)cc2)c(=O)c2ccccc12 | - | - | - | - | - | -
OCc1cccc(N=Cc2ccc(C=Nc3cccc(CO)c3)cc2)c1 | . | . | . | . | . | -
O=C(O)Cc1ccc(O)c(F)c1 | . | . | - | . | . | .
CCOC(=O)C(NC(C)=O)(Nc1ccc(S(=O)(=O)Nc2onc(C)c2C)cc1)C(F)(F)F (stereo unspecified) | -6.9 | - | - | - | - | -
Cc1ccc(C)c(NC(=S)c2ccccn2)c1 | . | . | - | . | . | .
Cc1ccc(-n2c(=O)[nH]c3c(C(N)=O)nc(-c4ccc(C)o4)nc32)cc1 | - | - | . | - | - | -
O=C(NC(=S)Nc1ccc2oc(-c3ccccc3)nc2c1)c1ccccc1 | . | . | . | . | . | 103
CN1C(=O)NC(=O)/C(=C\c2ccc(Cl)cc2Cl)C1=O | . | . | . | . | . | -
O=C1NN(c2ccc(I)cc2)C(=O)/C1=C\c1ccccc1O | . | . | . | . | . | 92
CCOc1cccc2cc(C(=O)NCc3cccnc3)c(=O)oc12 | - | - | - | - | - | -
COc1cccc(N(CC(=O)Nc2ccc(C(C)C)cc2)S(=O)(=O)c2ccccc2)c1 | . | . | . | . | . | -
Cc1ccc(C)c(C(=O)CN2C(=O)c3ccccc3S2(=O)=O)c1 | . | . | - | . | . | .
SMILES | D1 allo mod | TNAP act mid DEA | Candida biofilm | FXIIa inh mix | FXIa inh mix | HePTP inhibitor
C=CCN1C(=O)/C(=C\c2ccc(-c3cc([N+](=O)[O-])ccc3C)o2)C(=O)NC1=S | . | . | . | . | . | 102
C/C(=N/NC(=O)c1ccoc1C)c1cccc(NC(=O)c2ccc(Cl)cc2Cl)c1 | . | . | . | . | . | -
CCC(=O)Nc1cc2nn(-c3ccc(OC)cc3)nc2cc1C | -5.02 | - | - | - | - | -
CCOC(=O)C1=C(C)N=c2s/c(=C\c3ccc(C(=O)O)cc3)c(=O)n2C1c1ccc(OC)c(OC)c1 (stereo unspecified) | . | . | . | . | . | -
Cc1ccc(-n2nc3cc(C)c(NC(=O)Cc4ccccc4)cc3n2)cc1 | . | . | . | . | . | 63.4
CCOC(=O)c1sc(=S)n(C)c1N | 4.5 | - | - | - | - | -
CCCc1ccc(Oc2cn[nH]c2-c2ccc(O)cc2O)cc1 | -4.9 | - | . | - | - | -
CCOC(=O)c1c(C)nc(-c2ccccc2)nc1NC(C)=O | - | - | - | - | - | -
Cc1ccc(OCC(=O)Nc2ccc(-c3nc4ncccc4o3)cc2)c(C)c1 | - | - | - | - | - | 104!
C/C(CCc1ccc2c(c1)OCO2)=N\N=C1/NC(=O)CC(C(=O)N2CCN(c3ccc([N+](=O)[O-])cc3)CC2)S1 (stereo unspecified) | . | . | . | . | . | -
COC(=O)Cn1c(CCC(=O)O)ccc1-c1ccccc1 | - | - | 30.7 | - | - | -
